# Results reported in ChEMBL document CHEMBL1157539, “Thousands of chemical starting points for antimalarial lead identification” (Nature, 2010).
# Tested on: Plasmodium falciparum
# Assay: GSK_TCMDC: Inhibition of Plasmodium falciparum 3D7 in whole red blood cells, using parasite LDH activity as an index of growth. Test compounds present at 2uM
# Assay type: functional
row,Structure (SMILES),Inhibition [%]
1,CC1=C(C(=O)Nc2ccc(Cl)cc2)C(c2ccncc2)n2nc(C(F)(F)F)nc2N1 (stereo not drawn),87
2,CCc1ccc(-n2c(=O)c3cccnc3n2CC(=O)NC2CCCC2)cc1,98
3,Cc1ccc(NC(=O)c2ccc3ncccc3c2)cc1OC1CCN(Cc2ccsc2)C1.O=C(O)C(F)(F)F (stereo not drawn),88

# Tested on: Plasmodium falciparum
# Assay: GSK_TCMDC: Inhibition of Plasmodium falciparum Dd2 in whole red blood cells, using parasite LDH activity as an index of growth. Test compounds present at 2uM
# Assay type: functional
row,Structure (SMILES),Inhibition [%]
1,Cl.c1ccc2ncc(CNCCCCCCCCNCc3cnc4ccccc4c3)cc2c1,4
2,O=C(NC1CCN(Cc2ccc(Cl)cc2)CC1)c1cn(-c2ccccc2)nc1-c1cccnc1,9
3,COCCNc1nc(N2CCC(CNC(=O)c3ccc(-c4ccc(C(=O)N(C)C)cc4C)cc3)CC2)nc2cc(OC)c(OC)cc12,97
4,Clc1cc(Cl)cc(Nc2ccnc(Nc3cc(Cl)cc(Cl)c3)n2)c1,73
5,Cc1nc2nc(N)nc(N)c2c(C)c1Cc1cccc(C(N)=O)c1.Cl,0
6,Cl.Clc1cccnc1N1CCN(c2ncccc2Cl)CC1,0
7,CCN(C(=O)CSc1cc(C)c2cc(C)cc(C)c2n1)C1CCS(=O)(=O)C1 (stereo not drawn),82
8,COc1cc2nc(N(C)C)nc(Nc3ccc4c(cnn4Cc4ccccc4)c3)c2cc1OC,100
9,Cl.Nc1nc(N)c2c(ccc3c2ccn3C2CCCCC2)n1,46
10,O=C(Nc1ccccc1)Nc1ccc(-n2ccc(C(F)(F)F)n2)cc1,85
11,C=CCOC(=O)N1CCC(CNCc2cccc(-c3ccc(-c4nc5cccc(C)c5[nH]4)s3)c2)C1.O=C(O)C(F)(F)F (stereo not drawn),82
12,CCc1ccc(O)c(-c2cc(C(=O)Nc3ccc(OC)c(Cl)c3)[nH]n2)c1,97
13,COc1cc(OC)c(NC(=O)Nc2ccnc3ccccc23)cc1Cl,9
14,NCCC(=O)Nc1ccc(-c2cnc3[nH]cc(-c4ccc(C(=O)O)cc4)c3c2)cn1.O=C(O)C(F)(F)F,67
15,CNC(=O)NC1=NC(C)(C)N(OCCCOc2cc(Cl)c(Cl)cc2Cl)C(N)=N1,2
16,Cc1ccccc1NC(=O)C1CSCN1C(=O)OCc1ccccc1 (stereo not drawn),0
17,CCOC(=O)c1cnc2cc(N3CCCC3)c(Cl)cc2c1OCC,97
18,COc1ccc2ncc(F)c(CCN3CCC(NCc4cnc5c(c4)NC(=O)CS5)CC3)c2c1.Cl,16

row,Structure (SMILES),Inhibition [%]
1,Cc1cc(N[C@@H](CC(C)C)C(=O)NC2CCCC2)nc(NCCc2ccc(F)cc2)n1.O=C(O)C(F)(F)F,47
2,COc1ccc(C(=O)Nc2cc(Br)c3c(c2)CNCC3)cc1Br.Cl,8
3,CCOc1cc(C(=O)NCCCN2CCCCC2C)ccc1-c1nc2cc(Cl)ccc2[nH]1 (stereo not drawn),0
4,NC(=O)c1ccsc1NC(=O)CNC(c1ccccc1)c1ccccc1,37
5,CN1CCN(C(C(=O)NCc2cc(Cl)cc(Cl)c2)c2ccc(NC(=O)Nc3ccccc3)cc2)CC1.O=C(O)C(F)(F)F (stereo not drawn),43
6,CN(C)CCNCc1ccc(-c2ccc(-c3nc4cc(F)ccc4[nH]3)cc2)cc1.O=C(O)C(F)(F)F,99
7,CCN(CC)CCN(Cc1ccc(-c2ccc(C(F)(F)F)cc2)cc1)C(=O)CN1C(CCc2cccc(F)c2F)=NS(=O)(=O)c2ccccc21,49
8,Cl.O=S(=O)(c1ccc(OCc2ccc(Cl)cc2)cc1)c1cc2c(c(-c3ccc(F)cc3)c1)CCN(CC1CC1)CC2,14
9,CS(=O)(=O)O.FC(F)(F)COc1c(CCNCCCCNCCc2ccc3ccccc3c2OCC(F)(F)F)ccc2ccccc12,97
10,Cc1cccc(C(=O)Nc2ccnc(N3CCC(N(C)Cc4ccc(C#N)cc4)CC3)c2)c1.O=C(O)C(F)(F)F,6
11,Br.CC1(C)NC(N)=NC(=N)N1OCCCOc1ccccc1Cl,94
12,c1ccc2[nH]c(-c3ccc(-c4ccc(CN5CCC(N6CCCCC6)CC5)cc4)s3)nc2c1,100
13,CC1(C)N=C(N)N=C(N)N1c1cc(Cl)c(Cl)cc1Cl.Cl,0
14,O=C(NCCc1ccccc1)N(Cc1cccc(-c2ccc(CNCc3ccc4c(c3)OCO4)cc2)c1)C1CCN(Cc2ccccc2)CC1.O=C(O)C(F)(F)F,70
15,COc1ccc2nc(C)cc(Nc3ccc(Oc4ccc(Br)c5ccccc45)c(Cl)c3)c2c1,100
16,Cc1ccc(C(=O)Nc2ccc(C)c(OC3CCN(Cc4ccco4)C3)c2)cc1.O=C(O)C(F)(F)F (stereo not drawn),49
17,CCOC(=O)c1ccc(NC(=O)Nc2ccc(-c3ccc(-c4nc5cccc(C)c5[nH]4)s3)cc2)cc1,100
